PubChem BioAssay (EPA / NIEHS)
The source made the active and inactive calls. The calls were made as follows: active = hit-call score of the fitted dose curve at least 0.9, where 1 is the maximum; inactive = score below 0.9.

Tests used:
[1] = ATG_GRE_CIS: Attagene CIS-FACTORIAL HepG2 Assay for human Glucocorticoid Response Elements (GRE) (AID 2282947); conditions: HepG2 GRE cis-reporter, Attagene multiplex mRNA; actives raise or lower the signal
In short: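 Transiently transfected HepG2 cells carrying GRE cis-reporter units (endogenous TF activity) dosed 24 h; reporter mRNA quantified by RT-PCR, 6-FAM labelling, HpaI digestion and capillary electrophoresis. Bidirectional fit versus DMSO baseline.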

[2] = ATG_ISRE_CIS: Attagene CIS-FACTORIAL HepG2 Assay for human Interferon Regulatory Factor 1 (IRF1) binding to an Interferon-Stimulated Response Element (ISRE) (AID 2282948); conditions: HepG2 ISRE cis-reporter (Attagene), mRNA transcription readout; actives raise or lower the signal
In short: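 Transfected HepG2 (multiple reporter transcription units, cis elements) dosed 24 h. RNA → oligo(dT) RT → PCR → 6-FAM primer extension → HpaI → CE. DMSO = negative control/baseline.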

[3] = ATG_M_32_CIS: Attagene CIS-FACTORIAL HepG2 Assay for M32 Transcription Factor (Internal Marker) (AID 2282949); conditions: HepG2 Attagene cis-factorial M32 reporter, mRNA; actives raise or lower the signal;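 also: background control marker of the multiplexed CIS panel rather than a real target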
In short: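 HepG2 cells transiently transfected with multiplexed cis-regulated reporter units, dosed 24 h. Reporter mRNA quantified by RT-PCR, 6-FAM labelling, HpaI digestion and capillary electrophoresis; bidirectional fit vs DMSO.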

[4] = ATG_M_06_CIS: Attagene CIS-FACTORIAL HepG2 Assay for M06 Transcription Factor (Internal Marker) (AID 2282950); conditions: HepG2 Attagene CIS-FACTORIAL M06 internal marker reporter; actives raise or lower the signal
In short: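 Read-out is fluorescence of labelled reporter cDNA fragments resolved by capillary electrophoresis after RT-PCR. Cells: HepG2 carrying transfected cis-promoter reporter units, treated 24 h. Gain or loss of signal fitted relative to DMSO.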

[5] = biological target: Hypoxia-inducible factor 1-alpha (Homo sapiens) (UniProt Q16665); assay: ATG_HIF1a_CIS: Attagene CIS-FACTORIAL HepG2 Assay for human Hypoxia Inducible Factor 1 (HIF1A) (AID 2282951); conditions: HepG2 Attagene cis-factorial HIF1a reporter transcription; actives raise or lower the signal
Hypoxia-inducible factor 1-alpha (Homo sapiens), sequence (Q16665 whole entry, looked up): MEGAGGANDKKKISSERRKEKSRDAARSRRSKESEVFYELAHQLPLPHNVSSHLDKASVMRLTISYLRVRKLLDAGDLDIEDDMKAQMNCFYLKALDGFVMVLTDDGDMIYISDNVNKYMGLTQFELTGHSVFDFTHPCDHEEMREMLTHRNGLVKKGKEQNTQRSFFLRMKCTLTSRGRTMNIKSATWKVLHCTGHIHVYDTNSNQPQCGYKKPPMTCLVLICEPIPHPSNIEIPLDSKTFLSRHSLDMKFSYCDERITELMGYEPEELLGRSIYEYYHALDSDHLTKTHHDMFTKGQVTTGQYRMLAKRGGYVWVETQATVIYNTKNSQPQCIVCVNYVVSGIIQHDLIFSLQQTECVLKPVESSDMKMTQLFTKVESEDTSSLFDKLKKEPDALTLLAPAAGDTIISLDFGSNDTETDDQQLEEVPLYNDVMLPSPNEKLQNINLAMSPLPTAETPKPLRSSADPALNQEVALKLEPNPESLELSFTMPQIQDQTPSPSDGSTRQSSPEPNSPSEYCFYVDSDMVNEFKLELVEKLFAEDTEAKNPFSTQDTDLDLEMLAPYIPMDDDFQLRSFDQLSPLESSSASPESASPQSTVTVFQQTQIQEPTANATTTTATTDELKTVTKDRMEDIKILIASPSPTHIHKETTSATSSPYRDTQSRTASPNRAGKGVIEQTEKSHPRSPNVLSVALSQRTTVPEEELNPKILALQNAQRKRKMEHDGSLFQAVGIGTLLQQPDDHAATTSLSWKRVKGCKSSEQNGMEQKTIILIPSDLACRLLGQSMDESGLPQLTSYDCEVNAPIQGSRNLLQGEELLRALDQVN
In short: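 Activity is fitted in both directions relative to DMSO. Reporter transcripts are read by RT-PCR, fluorescent primer extension and capillary electrophoresis after 24 h chemical treatment. The cells are HepG2 carrying transiently transfected cis-element-driven reporter units responding to endogenous factors.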

[6] = biological target: Hepatocyte nuclear factor 6 (Homo sapiens) (UniProt Q9UBC0); assay: ATG_HNF6_CIS: Attagene CIS-FACTORIAL HepG2 Assay for human Hepatocyte Nuclear Factor 6 (HNF6) (AID 2282952); conditions: HepG2 Attagene cis-factorial HNF6 reporter transcription; actives raise or lower the signal
Hepatocyte nuclear factor 6 (Homo sapiens), sequence (Q9UBC0 whole entry, looked up): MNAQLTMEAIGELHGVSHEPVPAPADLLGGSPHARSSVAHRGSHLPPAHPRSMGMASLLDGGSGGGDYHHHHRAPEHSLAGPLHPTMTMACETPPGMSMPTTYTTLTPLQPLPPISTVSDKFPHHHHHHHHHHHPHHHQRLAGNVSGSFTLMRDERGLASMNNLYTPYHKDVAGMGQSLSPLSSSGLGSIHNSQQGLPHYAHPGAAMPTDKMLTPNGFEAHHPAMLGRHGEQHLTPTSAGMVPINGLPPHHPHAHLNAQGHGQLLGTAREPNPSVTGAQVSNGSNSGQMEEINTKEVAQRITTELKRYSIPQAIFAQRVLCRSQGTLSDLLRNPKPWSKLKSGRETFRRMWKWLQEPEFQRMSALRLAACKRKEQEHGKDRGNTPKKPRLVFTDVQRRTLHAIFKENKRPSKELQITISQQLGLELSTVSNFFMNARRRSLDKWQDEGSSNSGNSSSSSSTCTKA
In short: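 HepG2 cells transiently transfected with cis-element-driven multiple reporter transcription units, dosed 24 h; reporter mRNA quantified by RT-PCR, FAM primer extension, HpaI digestion and capillary electrophoresis; bidirectional fit versus DMSO baseline.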

[7] = biological target: Heat shock factor protein 1 (Homo sapiens) (UniProt Q00613); assay: ATG_HSE_CIS: Attagene CIS-FACTORIAL HepG2 Assay for human Heat Shock Transcription Factor 1 (HSE) (AID 2282953); conditions: HepG2 HSE cis-reporter, Attagene RNA transcription; actives raise or lower the signal
Heat shock factor protein 1 (Homo sapiens), sequence (Q00613 whole entry, looked up): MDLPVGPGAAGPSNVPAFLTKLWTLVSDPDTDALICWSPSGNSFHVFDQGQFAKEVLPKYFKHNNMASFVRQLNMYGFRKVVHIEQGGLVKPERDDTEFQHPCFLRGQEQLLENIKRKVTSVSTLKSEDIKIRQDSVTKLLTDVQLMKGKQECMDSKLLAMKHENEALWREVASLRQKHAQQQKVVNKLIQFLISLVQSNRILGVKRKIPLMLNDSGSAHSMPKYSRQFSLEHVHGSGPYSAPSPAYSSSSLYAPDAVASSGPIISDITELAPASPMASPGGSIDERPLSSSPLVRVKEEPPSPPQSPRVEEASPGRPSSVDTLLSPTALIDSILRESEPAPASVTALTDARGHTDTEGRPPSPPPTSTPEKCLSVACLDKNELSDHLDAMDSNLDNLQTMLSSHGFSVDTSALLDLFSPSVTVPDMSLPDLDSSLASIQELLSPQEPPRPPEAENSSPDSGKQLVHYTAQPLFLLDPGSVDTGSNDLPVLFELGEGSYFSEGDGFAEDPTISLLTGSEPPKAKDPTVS
In short: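 HepG2, transient MRTU transfection, cis-promoter reporters (endogenous TF activity). 24 h compound. RNA → oligo(dT) RT → PCR → 6-FAM primer extension → HpaI cut → CE. Bidirectional fit vs DMSO.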

[8] = ATG_MRE_CIS: Attagene CIS-FACTORIAL HepG2 Assay for human Metal Responsive Element (MRE) (AID 2282954); conditions: HepG2 MRE cis-reporter transcription, Attagene multiplex; actives raise or lower the signal
In short: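 HepG2 cells transiently transfected with cis-element-driven reporter units; mRNA measured 24 h after dosing. Reporter transcripts quantified by RT-PCR, FAM labelling, HpaI digestion and capillary electrophoresis; bidirectional fit versus DMSO.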

[9] = ATG_PBREM_CIS: Attagene CIS-FACTORIAL HepG2 Assay for human Phenobarbital-responsive Enhancer Module (PBREM) (AID 2282955); conditions: HepG2 PBREM cis-reporter, Attagene multiplexed transcription; actives raise or lower the signal
In short: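 Endogenous transcription factor activity was read from reporter transcripts in transiently transfected human HepG2 liver cells after 24 h dosing. RT-PCR products were fluorescently labelled, HpaI-cut and sized by capillary electrophoresis; activity fitted bidirectionally against DMSO baseline.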

Measured: AC50

COC(C)(C)CCO
inactive: [1] | [2] | [3] | [4] | [5] | [6] | [7] | [8] | [9]

COCCOC(=O)c1ccccc1C(=O)OCCOC
inactive: [1] | [2] | [3] | [4] | [5] | [6] | [7] | [9]

CCCCSCCCC
inactive: [1] | [2] | [3] | [6] | [7] | [8] | [9]

CC(=O)C1(C)CC2=C(CCCC2(C)C)CC1C (centres undefined)
active: [2] 152 µM | [6] 134 µM | [8] 160 µM | [9] 100 µM
inactive: [1] | [3] | [5] | [7]

CC[N+](C)(CC)CC
inactive: [1] | [2] | [3] | [4] | [6] | [7] | [9]

CC(C)=CCCC(C)CC(=O)O (centres undefined)
inactive: [1] | [2] | [4] | [5] | [6] | [7] | [8] | [9]

CCCC(=O)OC(C)(C)Cc1ccccc1
inactive: [1] | [2] | [3] | [4] | [6] | [7] | [8] | [9]

CC/C=C\CC/C=C/CO
inactive: [1] | [2] | [3] | [4] | [6] | [9]

CCOC(=O)CN
inactive: [1] | [2] | [3] | [4] | [5] | [6] | [7] | [9]

CC1C2CC(CC2C2CCCC(O)C2)C1(C)C (centres undefined)
inactive: [1] | [2] | [3] | [5] | [6] | [7] | [8]

CC1=NN(c2ccc(S(=O)(=O)O)cc2)C(=O)C1
inactive: [1] | [2] | [3] | [5] | [6] | [7] | [8] | [9]
